The source of these data is the supplement of paper PMC8387472.

Structures are written as SMILES. Where a name gives a salt, the structure may show the parent alone. ± gives the standard deviation of the averaged measurements.

This assay relates to mESC LDLR-Dup GFP reporter (SpCas9 MH-deletion repair). Briefly: fraction of GFP+ cells relative to DMSO control (fold change); higher = more MH-deletion repair to in-frame LDLR (or more editing). The note with it: 2 µM; 7 days post-transfection.
On to `Cc1cc(SCc2sc(-c3ccc(C(F)(F)F)c(F)c3)nc2C)ccc1OCC(=O)O`, for which the “fraction of GFP+ cells” value came to 1.72 ± 0.64.
Then `C/C(O)=C(\C#N)C(=O)Nc1cc(Br)ccc1Br`, with 1.04 ± 0.32; and `NC(=O)c1cc(N2CC2)c([N+](=O)[O-])cc1[N+](=O)[O-]`, with 1.43 ± 0.66.
As to `COC[C@H]1OC(=O)c2coc3c2[C@@]1(C)C1=C(C3=O)[C@@H]2CCC(=O)[C@@]2(C)C[C@H]1OC(C)=O` [Wortmannin], the “fraction of GFP+ cells” value is 0.685 ± 0.098.
Turning to `Cn1c(CCCC(=O)O)nc2cc(N(CCCl)CCCl)ccc21` [Bendamustine HCl], the “fraction of GFP+ cells” value came out at 1.26 ± 0.33.
As for `O=P1(N(CCCl)CCCl)NCCCO1` (stereo not given) [Cyclophosphamide Monohydrate], the “fraction of GFP+ cells” value was 1.78 ± 0.27.
In the case of `CN1CCN(c2ccc([N+](=O)[O-])c3no[n+]([O-])c23)CC1` it was 1.37 ± 0.088; in that of `CCn1cc(C(=O)O)c(=O)c2cc3c(cc21)OCO3` [Oxolinic acid], 0.941 ± 0.23; in that of `COc1ccc2c(c1)[nH]c1c(C)nccc12` [harmine hydrochloride], 1.1 ± 0.11.
For `C/C=C(\C)C(=O)N[C@@H](c1ccccc1)[C@@H](O)C(=O)O[C@H]1C[C@@]2(O)[C@@H](OC(=O)c3ccccc3)[C@@H]3[C@]4(OC(C)=O)CO[C@@H]4C[C@H](O)[C@@]3(C)C(=O)[C@H](OC(C)=O)C(=C1C)C2(C)C` [Cephalomannine], the “fraction of GFP+ cells” value was found to be 1.54 ± 0.41.
For the compound `COc1ccc2c(c1)/C(=C/c1cnc[nH]1)C(=O)N2`, the “fraction of GFP+ cells” value stood at 1.29 ± 0.051.
As to `CCN1CCN(C(=O)Cc2ccc(Nc3ncc(F)c(Nc4ccc(C(=O)Nc5ccccc5Cl)cc4)n3)cc2)CC1` [Aurora A Inhibitor I], the “fraction of GFP+ cells” value was determined as 0.548 ± 0.13.
For the compound `O=C(O)CCCc1ccc(N(CCCl)CCCl)cc1` [Chloroambucil], the “fraction of GFP+ cells” value came to 2.44 ± 0.046.
In the case of `O=P1(NCCCl)OCCCN1CCCl` (stereo not given) [Ifosfamide], the “fraction of GFP+ cells” value stood at 1.11 ± 0.34.
Then `C[C@H]1CCC/C=C/[C@@H]2C[C@H](O)C[C@H]2[C@H](O)/C=C/C(=O)O1` [Brefeldin A], with 0.627 ± 0.22.
